Assay results: the supplement of paper PMC9844399
Structures can show the parent of a compound that is named as a salt.
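Note: High-content confocal imaging of branched-DNA amplified FISH in 384-well plates, Hoechst-defined nuclei, score is well value minus plate DMSO median over DMSO robust SD, four wells per compound.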

These molecules were tested on HeLa (assay: MALAT1 nuclear FISH intensity, robust Z-score vs DMSO; higher = more nuclear MALAT1 lncRNA, active = -3 or less). Conditions: 10 µM; 6 h.
In the case of `CCN(CC)C(=O)/C(C#N)=C/c1cc(O)c(O)c([N+](=O)[O-])c1` [Entacapone], the “MALAT1 nuclear FISH intensity” value was 0.0508 (inactive).
For `COc1ccc([C@H]2Sc3ccccc3N(CCN(C)C)C(=O)[C@H]2OC(C)=O)cc1`, the “MALAT1 nuclear FISH intensity” value was -0.075 (inactive).
For `CC1(C)O[C@@H]2C[C@H]3[C@@H]4CCC5=CC(=O)C=C[C@]5(C)[C@H]4[C@@H](O)C[C@]3(C)[C@]2(C(=O)CO)O1` [Desonide], the “MALAT1 nuclear FISH intensity” value was 1.25 (inactive).
In the case of `Cc1ccc(O)c([C@H](CCN(C(C)C)C(C)C)c2ccccc2)c1` [Tolterodine L-tartrate], the “MALAT1 nuclear FISH intensity” value was -0.93 (inactive).
With `CC(Cc1ccc(O)c(O)c1)C(C)Cc1ccc(O)c(O)c1` (centres undefined) [Nordihydroguaiaretic acid] the “MALAT1 nuclear FISH intensity” value was 2.37 (inactive).
In the case of `CC(S)C(=O)NCC(=O)O` (centres undefined) [Tiopronin], the “MALAT1 nuclear FISH intensity” value was 1.65 (inactive).
With `CC(=O)/N=c1/sc(S(N)(=O)=O)nn1C` [Methazolamide] the “MALAT1 nuclear FISH intensity” value was -0.558 (inactive).
In the case of `CC1(COc2ccc(CC3SC(=O)NC3=O)cc2)CCCCC1` (centres undefined) [Ciglitazone], the “MALAT1 nuclear FISH intensity” value was 0.154 (inactive).
In the case of `CC(C)(C)NCC(O)c1cc(O)cc(O)c1` (centres undefined) [Terbutaline Hemisulfate], the “MALAT1 nuclear FISH intensity” value was 0.465 (inactive).
For `CC1(C)O[C@@H]2C[C@H]3[C@@H]4C[C@H](F)C5=CC(=O)CC[C@]5(C)[C@H]4[C@@H](O)C[C@]3(C)[C@]2(C(=O)CO)O1` [Flurandrenolide], the “MALAT1 nuclear FISH intensity” value was 0.893 (inactive).
For `Brc1c(NC2=NCCN2)ccc2nccnc12` [Brimonidine], the “MALAT1 nuclear FISH intensity” value was -1.1 (inactive).
In the case of `Nc1ccc(O)c(C(=O)O)c1` [Mesalamine (5-Aminosalicylic Acid)], the “MALAT1 nuclear FISH intensity” value was 0.788 (inactive).
With `Cn1c(=O)n(-c2ccc(C(C)(C)C#N)cc2)c2c3cc(-c4cnc5ccccc5c4)ccc3ncc21` the “MALAT1 nuclear FISH intensity” value was 0.283 (inactive).
`CC(C)c1nc(CN(C)C(=O)N[C@H](C(=O)N[C@@H](Cc2ccccc2)C[C@H](O)[C@H](Cc2ccccc2)NC(=O)OCc2cncs2)C(C)C)cs1` [Ritonavir] was tested, and the “MALAT1 nuclear FISH intensity” value was -0.307 (inactive).
For `COC1=CC(=O)C[C@@H](C)[C@]12Oc1c(Cl)c(OC)cc(OC)c1C2=O` [Griseofulvin], the “MALAT1 nuclear FISH intensity” value was 0.537 (inactive).
`O=c1[nH]cc(F)c(=O)[nH]1` [Fluorouracil (5-Fluorouracil)] was tested, and the “MALAT1 nuclear FISH intensity” value was 0.369 (inactive).
`COC(=O)Nc1nc2cc(C(=O)c3ccccc3)ccc2[nH]1` [Mebendazole] was tested, and the “MALAT1 nuclear FISH intensity” value was -1.33 (inactive).
With `CCC(C)n1ncn(-c2ccc(N3CCN(c4ccc(OCC5COC(Cn6cncn6)(c6ccc(Cl)cc6Cl)O5)cc4)CC3)cc2)c1=O` (centres undefined) [Itraconazole] the “MALAT1 nuclear FISH intensity” value was -1.24 (inactive).
`COc1ccc2[nH]cc(CCNC(C)=O)c2c1` [Melatonin] was tested, and the “MALAT1 nuclear FISH intensity” value was 0.141 (inactive).
`N#Cc1ccc(C(c2ccc(C#N)cc2)n2cncn2)cc1` [Letrozole] was tested, and the “MALAT1 nuclear FISH intensity” value was -0.538 (inactive).
For `COCC1=C(C(=O)OC(C)OC(=O)OC(C)C)N2C(=O)[C@@H](NC(=O)/C(=N\OC)c3csc(N)n3)[C@H]2SC1` (some centres undefined) [Cefpodoxime Proxetil], the “MALAT1 nuclear FISH intensity” value was -0.615 (inactive).
For `CCCN(CCC)S(=O)(=O)c1ccc(C(=O)O)cc1` [Probenecid], the “MALAT1 nuclear FISH intensity” value was 0.389 (inactive).
In the case of `C[C@@H](CN1CCC(n2c(=O)[nH]c3cc(Cl)ccc32)CC1)NC(=O)c1ccc2ccccc2c1`, the “MALAT1 nuclear FISH intensity” value was 0.865 (inactive).
`CN1CCC(=C2c3ccccc3CC(=O)c3sccc32)CC1` [Ketotifen Fumarate] was tested, and the “MALAT1 nuclear FISH intensity” value was -1.02 (inactive).
In the case of `CN(Cc1cnc2nc(N)nc(N)c2n1)c1ccc(C(=O)N[C@@H](CCC(=O)O)C(=O)O)cc1` [Methotrexate], the “MALAT1 nuclear FISH intensity” value was -0.0693 (inactive).
With `CCN(CC)CCNC(=O)c1c(C)[nH]c(/C=C2\C(=O)Nc3ccc(F)cc32)c1C` [Sunitinib Malate] the “MALAT1 nuclear FISH intensity” value was -0.123 (inactive).
`CCC1=C[C@@H]2CN(C1)Cc1c([nH]c3ccccc13)[C@@](C(=O)OC)(c1cc3c(cc1OC)N(C)[C@H]1[C@@](O)(C(=O)OC)[C@H](OC(C)=O)[C@]4(CC)C=CCN5CC[C@]31[C@@H]54)C2` [Vinorelbine] was tested, and the “MALAT1 nuclear FISH intensity” value was -0.378 (inactive).
With `COc1cc(C=C(C#N)C(N)=O)cc(CSc2nc3ccccc3s2)c1O` [Tyrphostin AG-825] the “MALAT1 nuclear FISH intensity” value was -0.244 (inactive).
With `C[C@]12CCC(=O)C=C1CC[C@@H]1[C@@H]2[C@@H](O)C[C@@]2(C)[C@H]1CC[C@]2(O)C(=O)CO` [Hydrocortisone] the “MALAT1 nuclear FISH intensity” value was 1.24 (inactive).
In the case of `CCOC(=O)[C@H](CCc1ccccc1)N[C@H]1CCc2ccccc2N(CC(=O)O)C1=O`, the “MALAT1 nuclear FISH intensity” value was -1.39 (inactive).
`CNCCCN1c2ccccc2CCc2ccc(Cl)cc21` was tested, and the “MALAT1 nuclear FISH intensity” value was 1.16 (inactive).
In the case of `Oc1nc(-c2ccc(C(F)(F)F)cc2)nc2c1CSCC2`, the “MALAT1 nuclear FISH intensity” value was 1.24 (inactive).
In the case of `CC1=C(CC(=O)O)c2cc(F)ccc2/C1=C\c1ccc([S+](C)[O-])cc1` (centres undefined) [Sulindac], the “MALAT1 nuclear FISH intensity” value was -0.159 (inactive).
With `CC1=C(C/C=C(\C)CCC[C@H](C)CCC[C@H](C)CCCC(C)C)C(=O)c2ccccc2C1=O` [Phytonadione] the “MALAT1 nuclear FISH intensity” value was 0.732 (inactive).
`CC1(C)CCC2=C(O1)c1ccccc1C(=O)C2=O` [Beta-lapachone] was tested, and the “MALAT1 nuclear FISH intensity” value was -8.68 (active).
`CC(C)(C)c1cc(/C=C(\C#N)C(N)=S)cc(C(C)(C)C)c1O` [Tyrphostin AG 879] was tested, and the “MALAT1 nuclear FISH intensity” value was 0.454 (inactive).
In the case of `COc1ccc2c(c1)c(CC(=O)N1CCOCC1)c(C)n2C(=O)c1ccc(Cl)cc1`, the “MALAT1 nuclear FISH intensity” value was -0.212 (inactive).
`CCOC(=O)C1=C[C@]2(CC)CCCN3CCc4c(n1c1ccccc41)[C@@H]32` [Vinpocetine] was tested, and the “MALAT1 nuclear FISH intensity” value was 1.66 (inactive).
`CC/C=C\C/C=C\C/C=C\CCCCCCCC(=O)O` [Linolenic acid (18:3 n-3)] was tested, and the “MALAT1 nuclear FISH intensity” value was 0.533 (inactive).
